Reference: ChEMBL document CHEMBL1961873, “Compounds: GSK PKIS; Assays: Nanosyn kinase panel” (2012)

Experiments:
[1] = biological target: Sphingosine kinase 1 (Homo sapiens) (UniProt Q9NYA1); settings: at 1 µM;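 also: mean SPHK1 inhibition value reported from the GSK PKIS kinase panel screen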
[2] = biological target: T1, Sphingosine kinase 2 (Homo sapiens) (UniProt Q9NRA0); settings: at 0.1 µM
T1 sequence (whole entry): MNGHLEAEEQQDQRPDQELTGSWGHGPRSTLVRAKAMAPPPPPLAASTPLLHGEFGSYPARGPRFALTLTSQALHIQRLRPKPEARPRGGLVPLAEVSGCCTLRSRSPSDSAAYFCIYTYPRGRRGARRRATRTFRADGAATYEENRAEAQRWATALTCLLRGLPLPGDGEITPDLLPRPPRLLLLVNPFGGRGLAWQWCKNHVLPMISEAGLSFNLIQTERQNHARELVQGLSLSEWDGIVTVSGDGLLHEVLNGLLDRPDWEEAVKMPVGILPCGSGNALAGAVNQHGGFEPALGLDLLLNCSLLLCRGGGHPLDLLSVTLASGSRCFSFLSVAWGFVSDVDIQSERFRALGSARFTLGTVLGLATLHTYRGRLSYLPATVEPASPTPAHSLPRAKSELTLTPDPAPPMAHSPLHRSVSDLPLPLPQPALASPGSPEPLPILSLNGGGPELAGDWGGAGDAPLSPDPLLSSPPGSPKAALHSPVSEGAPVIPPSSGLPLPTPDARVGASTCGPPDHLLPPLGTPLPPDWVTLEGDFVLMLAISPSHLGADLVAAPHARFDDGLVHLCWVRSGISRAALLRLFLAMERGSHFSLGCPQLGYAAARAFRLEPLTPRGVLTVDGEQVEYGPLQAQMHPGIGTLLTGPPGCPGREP

[3] = biological target: T1, Sphingosine kinase 2 (Homo sapiens); settings: at 1 µM
[4] = biological target: Casein kinase II subunit alpha (Homo sapiens) (UniProt P68400); settings: at 0.1 µM
Casein kinase II subunit alpha (Homo sapiens), sequence (P68400 whole entry, looked up): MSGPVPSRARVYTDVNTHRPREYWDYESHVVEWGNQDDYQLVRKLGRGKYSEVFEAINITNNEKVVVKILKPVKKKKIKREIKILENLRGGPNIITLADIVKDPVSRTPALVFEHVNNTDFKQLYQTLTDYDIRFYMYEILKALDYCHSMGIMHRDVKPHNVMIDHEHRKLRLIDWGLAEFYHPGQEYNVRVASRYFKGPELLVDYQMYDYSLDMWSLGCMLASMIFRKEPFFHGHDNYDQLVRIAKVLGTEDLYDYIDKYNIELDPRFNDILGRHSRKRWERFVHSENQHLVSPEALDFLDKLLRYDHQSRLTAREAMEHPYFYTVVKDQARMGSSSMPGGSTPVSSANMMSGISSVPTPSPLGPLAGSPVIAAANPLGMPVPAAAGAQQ

[5] = biological target: Casein kinase II subunit alpha (Homo sapiens) (UniProt P68400); settings: at 1 µM
[6] = biological target: T2, Inhibitor of nuclear factor kappa-B kinase subunit alpha (Homo sapiens) (UniProt O15111); settings: at 0.1 µM
T2 sequence (whole entry): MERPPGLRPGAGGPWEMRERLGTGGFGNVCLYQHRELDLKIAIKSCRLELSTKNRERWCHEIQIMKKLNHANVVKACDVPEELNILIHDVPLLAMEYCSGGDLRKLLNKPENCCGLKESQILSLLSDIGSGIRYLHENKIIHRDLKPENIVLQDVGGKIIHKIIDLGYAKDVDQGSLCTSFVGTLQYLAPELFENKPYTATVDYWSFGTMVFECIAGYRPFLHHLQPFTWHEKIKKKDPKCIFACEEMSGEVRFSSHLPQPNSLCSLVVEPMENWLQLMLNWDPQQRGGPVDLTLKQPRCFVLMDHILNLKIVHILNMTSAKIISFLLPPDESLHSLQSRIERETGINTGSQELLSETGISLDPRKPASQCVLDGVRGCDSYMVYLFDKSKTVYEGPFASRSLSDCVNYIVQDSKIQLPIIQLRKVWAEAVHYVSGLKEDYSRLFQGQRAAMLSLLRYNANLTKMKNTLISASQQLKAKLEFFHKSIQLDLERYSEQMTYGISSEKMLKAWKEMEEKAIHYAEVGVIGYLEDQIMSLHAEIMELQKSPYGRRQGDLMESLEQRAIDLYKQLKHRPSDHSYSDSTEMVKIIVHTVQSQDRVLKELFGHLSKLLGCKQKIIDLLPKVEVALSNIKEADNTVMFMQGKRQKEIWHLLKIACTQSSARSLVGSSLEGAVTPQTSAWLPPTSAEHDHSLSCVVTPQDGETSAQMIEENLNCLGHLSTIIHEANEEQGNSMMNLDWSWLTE

[7] = biological target: T2, Inhibitor of nuclear factor kappa-B kinase subunit alpha (Homo sapiens); settings: at 1 µM
[8] = biological target: T3, Inhibitor of nuclear factor kappa-B kinase subunit beta (Homo sapiens) (UniProt O14920); settings: at 0.1 µM
T3 sequence (whole entry): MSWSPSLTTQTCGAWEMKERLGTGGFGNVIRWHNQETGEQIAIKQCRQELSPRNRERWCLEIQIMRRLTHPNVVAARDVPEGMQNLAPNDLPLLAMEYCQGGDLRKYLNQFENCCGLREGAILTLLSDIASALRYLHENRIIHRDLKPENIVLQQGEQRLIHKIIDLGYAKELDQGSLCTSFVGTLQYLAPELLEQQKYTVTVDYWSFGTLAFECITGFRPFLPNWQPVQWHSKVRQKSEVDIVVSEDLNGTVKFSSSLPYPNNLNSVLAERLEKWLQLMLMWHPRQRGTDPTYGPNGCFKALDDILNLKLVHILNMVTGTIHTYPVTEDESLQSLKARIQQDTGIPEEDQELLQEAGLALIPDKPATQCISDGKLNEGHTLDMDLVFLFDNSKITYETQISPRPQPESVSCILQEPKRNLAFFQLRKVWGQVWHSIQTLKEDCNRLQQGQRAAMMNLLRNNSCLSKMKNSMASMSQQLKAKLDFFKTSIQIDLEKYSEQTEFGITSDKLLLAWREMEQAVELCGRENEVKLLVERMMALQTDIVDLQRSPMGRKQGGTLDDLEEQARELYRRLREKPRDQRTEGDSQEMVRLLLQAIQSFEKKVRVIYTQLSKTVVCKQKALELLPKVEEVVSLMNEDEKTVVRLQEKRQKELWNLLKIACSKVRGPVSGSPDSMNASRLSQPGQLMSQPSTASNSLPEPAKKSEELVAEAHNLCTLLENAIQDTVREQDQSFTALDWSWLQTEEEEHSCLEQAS

[9] = biological target: T3, Inhibitor of nuclear factor kappa-B kinase subunit beta (Homo sapiens); settings: at 1 µM
[10] = biological target: T4, Inhibitor of nuclear factor kappa-B kinase subunit epsilon (Homo sapiens) (UniProt Q14164); settings: at 0.1 µM
T4 sequence (whole entry): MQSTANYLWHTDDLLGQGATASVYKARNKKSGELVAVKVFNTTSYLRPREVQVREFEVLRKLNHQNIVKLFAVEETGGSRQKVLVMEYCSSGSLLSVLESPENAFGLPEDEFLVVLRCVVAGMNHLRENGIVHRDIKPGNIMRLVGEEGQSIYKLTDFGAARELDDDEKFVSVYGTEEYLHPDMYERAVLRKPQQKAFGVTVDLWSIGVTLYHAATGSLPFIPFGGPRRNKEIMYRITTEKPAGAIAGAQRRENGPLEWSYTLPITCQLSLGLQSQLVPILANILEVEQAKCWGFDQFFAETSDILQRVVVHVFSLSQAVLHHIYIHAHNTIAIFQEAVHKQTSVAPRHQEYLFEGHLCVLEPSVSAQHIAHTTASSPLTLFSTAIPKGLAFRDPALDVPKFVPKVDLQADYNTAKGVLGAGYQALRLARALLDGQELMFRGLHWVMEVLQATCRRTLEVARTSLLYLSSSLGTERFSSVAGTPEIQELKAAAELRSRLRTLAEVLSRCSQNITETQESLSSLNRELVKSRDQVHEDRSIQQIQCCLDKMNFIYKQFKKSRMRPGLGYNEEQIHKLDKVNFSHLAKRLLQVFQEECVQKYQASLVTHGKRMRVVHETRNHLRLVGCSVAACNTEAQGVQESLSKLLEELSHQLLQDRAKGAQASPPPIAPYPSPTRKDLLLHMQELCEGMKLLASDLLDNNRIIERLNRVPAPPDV

[11] = biological target: T4, Inhibitor of nuclear factor kappa-B kinase subunit epsilon (Homo sapiens); settings: at 1 µM
[12] = biological target: T5, Serine/threonine-protein kinase Nek1 (Homo sapiens) (UniProt Q96PY6); settings: at 0.1 µM
T5 sequence (whole entry): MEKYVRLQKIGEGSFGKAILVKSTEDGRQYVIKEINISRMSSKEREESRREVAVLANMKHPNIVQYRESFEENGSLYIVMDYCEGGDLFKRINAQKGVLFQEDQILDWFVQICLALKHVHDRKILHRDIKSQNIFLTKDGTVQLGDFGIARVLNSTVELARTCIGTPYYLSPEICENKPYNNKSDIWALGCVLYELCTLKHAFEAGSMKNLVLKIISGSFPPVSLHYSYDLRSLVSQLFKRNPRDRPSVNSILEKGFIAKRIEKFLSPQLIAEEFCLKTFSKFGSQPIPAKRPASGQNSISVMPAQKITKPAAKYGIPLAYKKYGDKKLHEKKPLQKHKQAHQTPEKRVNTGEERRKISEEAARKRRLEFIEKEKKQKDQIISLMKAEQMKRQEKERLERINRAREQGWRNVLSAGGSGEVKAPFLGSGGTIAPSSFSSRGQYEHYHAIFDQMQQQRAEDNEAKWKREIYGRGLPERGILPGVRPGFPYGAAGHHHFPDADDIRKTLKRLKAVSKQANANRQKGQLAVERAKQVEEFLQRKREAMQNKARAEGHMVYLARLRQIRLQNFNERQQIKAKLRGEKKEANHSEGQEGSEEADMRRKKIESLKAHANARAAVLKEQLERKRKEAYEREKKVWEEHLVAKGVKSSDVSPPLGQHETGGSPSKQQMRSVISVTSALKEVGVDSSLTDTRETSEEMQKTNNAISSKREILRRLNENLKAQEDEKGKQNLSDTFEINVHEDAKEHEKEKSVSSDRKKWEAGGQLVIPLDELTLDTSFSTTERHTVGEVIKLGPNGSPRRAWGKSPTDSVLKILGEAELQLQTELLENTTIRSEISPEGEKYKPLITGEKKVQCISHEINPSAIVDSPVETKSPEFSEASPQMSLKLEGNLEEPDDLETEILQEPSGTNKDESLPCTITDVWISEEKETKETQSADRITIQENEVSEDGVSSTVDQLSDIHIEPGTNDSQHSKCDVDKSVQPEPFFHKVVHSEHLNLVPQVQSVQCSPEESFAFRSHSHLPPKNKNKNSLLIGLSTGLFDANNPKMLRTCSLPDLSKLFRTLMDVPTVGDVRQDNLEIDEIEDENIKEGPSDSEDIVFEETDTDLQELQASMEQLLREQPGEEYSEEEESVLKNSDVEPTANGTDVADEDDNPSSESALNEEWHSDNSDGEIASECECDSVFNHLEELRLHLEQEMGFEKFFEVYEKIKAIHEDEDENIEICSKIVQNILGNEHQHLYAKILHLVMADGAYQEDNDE

[13] = biological target: T5, Serine/threonine-protein kinase Nek1 (Homo sapiens); settings: at 1 µM
[14] = biological target: T6, Serine/threonine-protein kinase Nek2 (Homo sapiens) (UniProt P51955); settings: at 0.1 µM
T6 sequence (whole entry): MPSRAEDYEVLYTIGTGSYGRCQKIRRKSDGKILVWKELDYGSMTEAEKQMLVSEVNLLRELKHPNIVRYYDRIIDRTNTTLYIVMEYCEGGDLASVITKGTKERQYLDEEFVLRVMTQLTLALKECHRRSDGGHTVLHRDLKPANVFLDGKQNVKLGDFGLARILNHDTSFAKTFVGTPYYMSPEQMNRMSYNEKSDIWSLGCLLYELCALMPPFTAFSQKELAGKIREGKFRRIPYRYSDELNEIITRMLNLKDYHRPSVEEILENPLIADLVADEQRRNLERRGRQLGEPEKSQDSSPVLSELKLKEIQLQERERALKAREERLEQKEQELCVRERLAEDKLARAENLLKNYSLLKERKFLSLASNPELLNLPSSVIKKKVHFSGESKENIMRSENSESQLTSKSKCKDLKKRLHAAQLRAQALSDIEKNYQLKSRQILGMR

[15] = biological target: T6, Serine/threonine-protein kinase Nek2 (Homo sapiens); settings: at 1 µM
[16] = biological target: Serine/threonine-protein kinase Nek6 (Homo sapiens) (UniProt Q9HC98); settings: at 0.1 µM
Serine/threonine-protein kinase Nek6 (Homo sapiens), sequence (Q9HC98 whole entry): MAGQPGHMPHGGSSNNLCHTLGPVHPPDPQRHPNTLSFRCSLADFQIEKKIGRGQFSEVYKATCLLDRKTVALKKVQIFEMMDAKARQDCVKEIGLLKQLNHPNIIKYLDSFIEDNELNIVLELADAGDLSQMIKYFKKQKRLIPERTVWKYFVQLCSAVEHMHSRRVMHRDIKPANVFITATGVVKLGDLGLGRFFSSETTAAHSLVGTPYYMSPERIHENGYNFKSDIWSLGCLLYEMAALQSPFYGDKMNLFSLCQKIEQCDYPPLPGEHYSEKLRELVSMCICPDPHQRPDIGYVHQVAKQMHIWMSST

[17] = biological target: Serine/threonine-protein kinase Nek6 (Homo sapiens) (UniProt Q9HC98); settings: at 1 µM
[18] = biological target: Serine/threonine-protein kinase Nek7 (Homo sapiens) (UniProt Q8TDX7); settings: at 0.1 µM
Serine/threonine-protein kinase Nek7 (Homo sapiens), sequence (Q8TDX7 whole entry, looked up): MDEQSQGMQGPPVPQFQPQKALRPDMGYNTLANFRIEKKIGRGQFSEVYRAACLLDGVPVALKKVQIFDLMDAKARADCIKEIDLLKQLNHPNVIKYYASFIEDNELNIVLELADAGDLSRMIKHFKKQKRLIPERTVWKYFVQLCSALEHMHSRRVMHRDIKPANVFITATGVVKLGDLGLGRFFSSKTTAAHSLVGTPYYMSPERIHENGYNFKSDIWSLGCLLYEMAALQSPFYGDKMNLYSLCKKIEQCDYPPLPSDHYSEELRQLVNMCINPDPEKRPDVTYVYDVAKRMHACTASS

[19] = biological target: Serine/threonine-protein kinase Nek7 (Homo sapiens) (UniProt Q8TDX7); settings: at 1 µM
[20] = biological target: T7, Serine/threonine-protein kinase Nek9 (Homo sapiens) (UniProt Q8TD19); settings: at 0.1 µM;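 also: reported value is the mean percent inhibition of NEK9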
T7 sequence (whole entry): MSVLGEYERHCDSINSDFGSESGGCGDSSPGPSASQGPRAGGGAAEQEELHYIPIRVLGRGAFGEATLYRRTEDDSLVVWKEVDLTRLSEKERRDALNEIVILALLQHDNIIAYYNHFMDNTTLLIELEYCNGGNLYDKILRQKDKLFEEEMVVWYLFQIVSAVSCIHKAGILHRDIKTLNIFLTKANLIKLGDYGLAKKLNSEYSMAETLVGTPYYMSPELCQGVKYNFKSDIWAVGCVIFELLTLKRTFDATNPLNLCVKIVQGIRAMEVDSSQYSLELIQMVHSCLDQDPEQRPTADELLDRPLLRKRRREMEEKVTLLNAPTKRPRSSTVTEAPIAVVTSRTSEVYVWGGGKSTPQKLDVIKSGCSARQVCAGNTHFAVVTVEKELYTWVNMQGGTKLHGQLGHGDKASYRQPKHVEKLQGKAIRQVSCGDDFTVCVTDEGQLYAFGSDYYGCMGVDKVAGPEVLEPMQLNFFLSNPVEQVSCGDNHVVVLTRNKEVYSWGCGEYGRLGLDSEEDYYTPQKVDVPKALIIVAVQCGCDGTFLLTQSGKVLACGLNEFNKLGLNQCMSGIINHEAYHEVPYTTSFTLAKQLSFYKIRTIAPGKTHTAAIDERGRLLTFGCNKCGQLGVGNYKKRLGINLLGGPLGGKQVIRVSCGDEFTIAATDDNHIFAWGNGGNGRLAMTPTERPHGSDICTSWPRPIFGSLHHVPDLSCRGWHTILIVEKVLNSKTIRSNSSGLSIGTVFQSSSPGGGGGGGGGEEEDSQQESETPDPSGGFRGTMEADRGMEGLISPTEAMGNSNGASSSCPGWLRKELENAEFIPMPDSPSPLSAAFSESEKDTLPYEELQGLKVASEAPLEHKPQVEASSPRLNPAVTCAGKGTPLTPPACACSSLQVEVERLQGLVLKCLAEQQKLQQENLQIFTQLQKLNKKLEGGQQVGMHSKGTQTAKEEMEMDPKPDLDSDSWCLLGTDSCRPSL

Sphingosine kinase 1 (Homo sapiens), sequence (Q9NYA1 whole entry): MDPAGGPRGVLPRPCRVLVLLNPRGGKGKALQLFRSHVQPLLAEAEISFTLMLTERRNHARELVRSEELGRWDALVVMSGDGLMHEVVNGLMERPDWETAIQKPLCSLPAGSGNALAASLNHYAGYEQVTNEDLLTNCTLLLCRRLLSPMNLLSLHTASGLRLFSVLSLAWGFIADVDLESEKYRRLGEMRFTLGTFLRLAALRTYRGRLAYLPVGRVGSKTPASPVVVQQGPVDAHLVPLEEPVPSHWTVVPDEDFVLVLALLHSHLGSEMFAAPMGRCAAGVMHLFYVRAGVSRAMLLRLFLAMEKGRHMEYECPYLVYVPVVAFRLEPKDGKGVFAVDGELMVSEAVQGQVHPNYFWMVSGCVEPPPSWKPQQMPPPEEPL

Compound	inhibition [1] [%]	inhibition [2] [%]	inhibition [3] [%]	inhibition [4] [%]	inhibition [5] [%]	inhibition [6] [%]	inhibition [7] [%]	inhibition [8] [%]	inhibition [9] [%]	inhibition [10] [%]	inhibition [11] [%]	inhibition [12] [%]	inhibition [13] [%]	inhibition [14] [%]	inhibition [15] [%]	inhibition [16] [%]	inhibition [17] [%]	inhibition [18] [%]	inhibition [19] [%]	inhibition [20] [%]
Cc1ccc(Nc2ccnc(Nc3cccc(C(N)=O)c3)n2)cc1O	-3.44	0.84	0.08	4.12	10.5	4.77	9.75	7.9	26.8	11.4	19.4	2.35	3.58	4	2.98	4.22	2.69	4.63	4.4	6.86
COc1cc(Nc2nccc(-c3cnn4ncccc34)n2)cc(OC)c1	0.57	0	0.21	8.84	42.7	17.4	71.4	5.71	24.5	5.75	28.2	2.05	19.3	2.03	12	-0.86	2.06	2.07	3.54	17.3
